# Measured values taken from the supplement of paper PMC9794691.
# ± gives the standard deviation of the averaged measurements.
# Test system: PC9
# Experiment: area under confluence curve of osimertinib + compound combination regimen (DTP regrowth); compare to osimertinib-only DTP control AUC of the same experiment (AUC (confluence x time, arbitrary))
# Protocol: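 compare to osimertinib-only DTP control AUC of the same experiment; Long-term drug-tolerant persister (DTP) screen in EGFR-mutant NSCLC cell lines in 48-well plates. The test compound was given at one fixed dose with osimertinib, either upfront (from day 0 to the DTP stage at 10-21 days, then drug-free medium) or sequentially (osimertinib alone to the DTP stage, then the test compound). IncuCyte confluence was tracked until osimertinib-only controls regrew, and AUC was computed in Prism. AUC scale depends on experiment duration, so each row carries the same-experiment osimertinib-only DTP and DMSO control AUCs; combination activity = control minus combo AUC. Osimertinib dose not stated.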
# [1] = test compound dose 1000 nM, dosing schedule: sequential, osimertinib-only DTP control AUC in same experiment: 10968, DMSO control AUC in same experiment: 21594
# [2] = test compound dose 1000 nM, dosing schedule: upfront, osimertinib-only DTP control AUC in same experiment: 17834, DMSO control AUC in same experiment: 21594
# [3] = test compound dose 1000 nM, dosing schedule: sequential, osimertinib-only DTP control AUC in same experiment: 16279, DMSO control AUC in same experiment: 29345
# [4] = test compound dose 1000 nM, dosing schedule: upfront, osimertinib-only DTP control AUC in same experiment: 19769, DMSO control AUC in same experiment: 29345
structure (smiles),measurement,setting,value
NC(=O)Nc1cc(-c2cccc(F)c2)sc1C(=O)N[C@H]1CCCNC1 + C=CC(=O)Nc1cc(Nc2nccc(-c3cn(C)c4ccccc34)n2)c(OC)cc1N(C)CCN(C)C [osimertinib],area under confluence curve,"test compound dose 5 nM, dosing schedule: sequential, osimertinib-only DTP control AUC in same experiment: 7760, DMSO control AUC in same experiment: 29563",4940
same,area under confluence curve,"test compound dose 5 nM, dosing schedule: upfront, osimertinib-only DTP control AUC in same experiment: 11798, DMSO control AUC in same experiment: 29563",9410
Cc1nc(-c2nc(-c3ccc(OC(F)(F)F)cc3)no2)nn1Cc1cccc(N2CCC(S(C)(=O)=O)CC2)c1 + C=CC(=O)Nc1cc(Nc2nccc(-c3cn(C)c4ccccc34)n2)c(OC)cc1N(C)CCN(C)C [osimertinib],area under confluence curve,"test compound dose 10 nM, dosing schedule: sequential, osimertinib-only DTP control AUC in same experiment: 11178, DMSO control AUC in same experiment: 18385",9950
same,area under confluence curve,"test compound dose 10 nM, dosing schedule: sequential, osimertinib-only DTP control AUC in same experiment: 12231, DMSO control AUC in same experiment: 19076",3870
same,area under confluence curve,"test compound dose 10 nM, dosing schedule: upfront, osimertinib-only DTP control AUC in same experiment: 16535, DMSO control AUC in same experiment: 19076",12500
same,area under confluence curve,"test compound dose 10 nM, dosing schedule: upfront, osimertinib-only DTP control AUC in same experiment: 16887, DMSO control AUC in same experiment: 18385",15300
C[C@@]1(C(=O)Nc2ccc(F)nc2)CCCN1c1nc(Nc2cc(C3CC3)n[nH]2)c2cccn2n1 + C=CC(=O)Nc1cc(Nc2nccc(-c3cn(C)c4ccccc34)n2)c(OC)cc1N(C)CCN(C)C [osimertinib],area under confluence curve,"test compound dose 100 nM, dosing schedule: sequential, osimertinib-only DTP control AUC in same experiment: 1963, DMSO control AUC in same experiment: 30580",219 ± 17
same,area under confluence curve,"test compound dose 100 nM, dosing schedule: sequential, osimertinib-only DTP control AUC in same experiment: 12502, DMSO control AUC in same experiment: 49143",7400
same,area under confluence curve,"test compound dose 100 nM, dosing schedule: sequential, osimertinib-only DTP control AUC in same experiment: 14708, DMSO control AUC in same experiment: 21341",3460
same,area under confluence curve,"test compound dose 100 nM, dosing schedule: upfront, osimertinib-only DTP control AUC in same experiment: 8618, DMSO control AUC in same experiment: 30580",4520 ± 430
same,area under confluence curve,"test compound dose 100 nM, dosing schedule: upfront, osimertinib-only DTP control AUC in same experiment: 21313, DMSO control AUC in same experiment: 21341",7730
same,area under confluence curve,"test compound dose 100 nM, dosing schedule: upfront, osimertinib-only DTP control AUC in same experiment: 28310, DMSO control AUC in same experiment: 49143",13100
CCN1CCN(Cc2ccc(Nc3ncc(F)c(-c4cc(F)c5nc(C)n(C(C)C)c5c4)n3)nc2)CC1 [Abemaciclib] + C=CC(=O)Nc1cc(Nc2nccc(-c3cn(C)c4ccccc34)n2)c(OC)cc1N(C)CCN(C)C [osimertinib],area under confluence curve,"test compound dose 100 nM, dosing schedule: sequential, osimertinib-only DTP control AUC in same experiment: 10725, DMSO control AUC in same experiment: 30578",2310
same,area under confluence curve,"test compound dose 100 nM, dosing schedule: sequential, osimertinib-only DTP control AUC in same experiment: 15163, DMSO control AUC in same experiment: 28684",7750
same,area under confluence curve,"test compound dose 100 nM, dosing schedule: sequential, osimertinib-only DTP control AUC in same experiment: 23366, DMSO control AUC in same experiment: 88996",7100
same,area under confluence curve,"test compound dose 100 nM, dosing schedule: upfront, osimertinib-only DTP control AUC in same experiment: 10245, DMSO control AUC in same experiment: 30578",6070
same,area under confluence curve,"test compound dose 100 nM, dosing schedule: upfront, osimertinib-only DTP control AUC in same experiment: 21337, DMSO control AUC in same experiment: 28684",15800
same,area under confluence curve,"test compound dose 100 nM, dosing schedule: upfront, osimertinib-only DTP control AUC in same experiment: 29852, DMSO control AUC in same experiment: 88996",6410
O=C(NC[C@H](O)CN1CCc2ccccc2C1)c1ccnc(NC2CCC2)c1 + C=CC(=O)Nc1cc(Nc2nccc(-c3cn(C)c4ccccc34)n2)c(OC)cc1N(C)CCN(C)C [osimertinib],area under confluence curve,"test compound dose 100 nM, dosing schedule: sequential, osimertinib-only DTP control AUC in same experiment: 12891, DMSO control AUC in same experiment: 44384",979
same,area under confluence curve,"test compound dose 100 nM, dosing schedule: upfront, osimertinib-only DTP control AUC in same experiment: 16570, DMSO control AUC in same experiment: 44384",3800
Cc1nc(Nc2n[nH]c3c2CN(C(=O)N[C@H](CN(C)C)c2ccccc2)C3(C)C)c2sccc2n1 + C=CC(=O)Nc1cc(Nc2nccc(-c3cn(C)c4ccccc34)n2)c(OC)cc1N(C)CCN(C)C [osimertinib],area under confluence curve,"test compound dose 100 nM, dosing schedule: sequential, osimertinib-only DTP control AUC in same experiment: 14258, DMSO control AUC in same experiment: 20347",3500
same,area under confluence curve,"test compound dose 100 nM, dosing schedule: upfront, osimertinib-only DTP control AUC in same experiment: 21499, DMSO control AUC in same experiment: 20347",12300
Cn1cnc2c(F)c(Nc3ccc(Br)cc3Cl)c(C(=O)NOCCO)cc21 [Selumetinib] + C=CC(=O)Nc1cc(Nc2nccc(-c3cn(C)c4ccccc34)n2)c(OC)cc1N(C)CCN(C)C [osimertinib],area under confluence curve,"test compound dose 300 nM, dosing schedule: sequential, osimertinib-only DTP control AUC in same experiment: 14554, DMSO control AUC in same experiment: 49189",10400
same,area under confluence curve,"test compound dose 300 nM, dosing schedule: upfront, osimertinib-only DTP control AUC in same experiment: 24473, DMSO control AUC in same experiment: 49189",11200
CS(=O)(=O)N1CCN(Cc2cc3nc(-c4cccc5[nH]ncc45)nc(N4CCOCC4)c3s2)CC1 + C=CC(=O)Nc1cc(Nc2nccc(-c3cn(C)c4ccccc34)n2)c(OC)cc1N(C)CCN(C)C [osimertinib],area under confluence curve,"test compound dose 1000 nM, dosing schedule: sequential, osimertinib-only DTP control AUC in same experiment: 1963, DMSO control AUC in same experiment: 30580",1580 ± 160
same,area under confluence curve,"test compound dose 1000 nM, dosing schedule: upfront, osimertinib-only DTP control AUC in same experiment: 8618, DMSO control AUC in same experiment: 30580",4540 ± 320
CCOC(=O)c1ccnc(CNCC(=O)N(CC)CCN(C)C)c1 + C=CC(=O)Nc1cc(Nc2nccc(-c3cn(C)c4ccccc34)n2)c(OC)cc1N(C)CCN(C)C [osimertinib],area under confluence curve,"test compound dose 1000 nM, dosing schedule: sequential, osimertinib-only DTP control AUC in same experiment: 3562, DMSO control AUC in same experiment: 31840",3420
same,area under confluence curve,"test compound dose 1000 nM, dosing schedule: upfront, osimertinib-only DTP control AUC in same experiment: 19015, DMSO control AUC in same experiment: 31840",16700
COc1cc(CCc2cc(NC(=O)c3ccc(N4CC(C)NC(C)C4)cc3)n[nH]2)cc(OC)c1 (stereo not given) + C=CC(=O)Nc1cc(Nc2nccc(-c3cn(C)c4ccccc34)n2)c(OC)cc1N(C)CCN(C)C [osimertinib],area under confluence curve,"test compound dose 1000 nM, dosing schedule: sequential, osimertinib-only DTP control AUC in same experiment: 9508, DMSO control AUC in same experiment: 26668",4800
same,area under confluence curve,[1],7160
same,area under confluence curve,"test compound dose 1000 nM, dosing schedule: upfront, osimertinib-only DTP control AUC in same experiment: 11298, DMSO control AUC in same experiment: 26668",2090
same,area under confluence curve,[2],6660
O=C([C@@H](Cc1cccc(C(F)(F)F)c1)NS(=O)(=O)c1cc(F)c2c(c1)CCNC2)N1CCCC1 + C=CC(=O)Nc1cc(Nc2nccc(-c3cn(C)c4ccccc34)n2)c(OC)cc1N(C)CCN(C)C [osimertinib],area under confluence curve,[1],10000
same,area under confluence curve,[2],13600
Cc1cc(Nc2ncnc3ccc(NC4=NC(C)(C)CO4)cc23)ccc1Oc1ccn2ncnc2c1 [Tucatinib] + C=CC(=O)Nc1cc(Nc2nccc(-c3cn(C)c4ccccc34)n2)c(OC)cc1N(C)CCN(C)C [osimertinib],area under confluence curve,"test compound dose 1000 nM, dosing schedule: sequential, osimertinib-only DTP control AUC in same experiment: 13992, DMSO control AUC in same experiment: 30002",11100
same,area under confluence curve,[3],17500
same,area under confluence curve,[4],18600
same,area under confluence curve,"test compound dose 1000 nM, dosing schedule: upfront, osimertinib-only DTP control AUC in same experiment: 22377, DMSO control AUC in same experiment: 30002",17200
CS(=O)(=O)CCNCc1ccc(-c2ccc3ncnc(Nc4ccc(OCc5cccc(F)c5)c(Cl)c4)c3c2)o1 [Lapatinib] + C=CC(=O)Nc1cc(Nc2nccc(-c3cn(C)c4ccccc34)n2)c(OC)cc1N(C)CCN(C)C [osimertinib],area under confluence curve,[3],21600
same,area under confluence curve,[4],18300
